Laboratory results taken from ChEMBL document CHEMBL1201862, “PubChem BioAssay data set” (2004).
In all, about 350,000 compounds went through this assay and about 31,000 (8.9%) were called active. Inconclusive results (about 15%) are left out. The calls are words filed in the database; no cut-off is given here. This excerpt belongs to a sample that is enriched for actives.

What follows are molecules tested against T1, Histone-lysine N-methyltransferase EHMT2 (Homo sapiens) (UniProt Q96KQ7) (assay: qHTS Assay for Inhibitors of Histone Lysine Methyltransferase G9a. [Related pubchem assays (depositor defined):AID504404]).
T1 sequence (whole entry): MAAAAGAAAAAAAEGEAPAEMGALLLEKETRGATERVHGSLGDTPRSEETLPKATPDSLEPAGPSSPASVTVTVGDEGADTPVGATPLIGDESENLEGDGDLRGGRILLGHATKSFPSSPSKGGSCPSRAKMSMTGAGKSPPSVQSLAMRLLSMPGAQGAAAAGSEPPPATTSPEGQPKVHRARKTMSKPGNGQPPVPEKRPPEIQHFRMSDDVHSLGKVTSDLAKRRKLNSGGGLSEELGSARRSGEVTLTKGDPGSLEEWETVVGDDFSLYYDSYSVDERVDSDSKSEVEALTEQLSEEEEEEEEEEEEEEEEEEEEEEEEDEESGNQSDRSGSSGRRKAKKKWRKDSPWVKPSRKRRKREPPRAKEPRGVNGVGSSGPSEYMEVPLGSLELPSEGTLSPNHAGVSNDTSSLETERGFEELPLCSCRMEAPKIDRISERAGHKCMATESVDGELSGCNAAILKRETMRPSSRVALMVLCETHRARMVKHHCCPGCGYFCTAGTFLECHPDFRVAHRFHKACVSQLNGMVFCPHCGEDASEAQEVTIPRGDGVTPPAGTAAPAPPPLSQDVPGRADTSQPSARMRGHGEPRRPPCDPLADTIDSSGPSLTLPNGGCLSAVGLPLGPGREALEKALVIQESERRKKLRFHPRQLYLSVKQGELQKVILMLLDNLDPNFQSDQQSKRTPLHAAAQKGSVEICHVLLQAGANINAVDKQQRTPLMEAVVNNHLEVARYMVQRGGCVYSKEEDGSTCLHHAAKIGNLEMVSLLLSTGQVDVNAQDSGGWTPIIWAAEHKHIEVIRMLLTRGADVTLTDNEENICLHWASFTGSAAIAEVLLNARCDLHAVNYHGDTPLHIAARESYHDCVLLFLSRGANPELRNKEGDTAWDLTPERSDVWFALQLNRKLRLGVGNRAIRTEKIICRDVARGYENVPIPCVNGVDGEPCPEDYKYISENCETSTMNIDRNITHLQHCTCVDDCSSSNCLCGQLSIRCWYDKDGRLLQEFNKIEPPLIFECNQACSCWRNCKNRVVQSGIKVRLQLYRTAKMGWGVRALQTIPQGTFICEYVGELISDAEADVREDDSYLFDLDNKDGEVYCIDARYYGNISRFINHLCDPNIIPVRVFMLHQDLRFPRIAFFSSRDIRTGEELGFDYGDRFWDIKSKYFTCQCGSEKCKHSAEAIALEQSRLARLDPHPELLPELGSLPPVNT
Assay type: functional
For `Cl[Te]1(Cl)OCCO1`, the Potency was 7.94 µM (active).
